This note sets out measurements from PubChem BioAssay (NCATS).

Experiment [1] can be described thus: AP1 Signaling Pathway (AID 357; active means well fitted curve in either direction with a large enough effect, not every such curve was filed as active; further: on the % scale 0 is the no-effect control and ±100 the full control effect). The procedure, abridged:
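ME-180 cells with beta-lactamase reporter under AP-1 response element, stimulated with EC50 EGF; compounds tested in titration series, 5 h at 37 °C. CCF4 substrate added 2.5 h at room temperature; 460/530 nm emission ratio gave %activity and AC50.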

Experiment [2] in a line: NFAT Signaling Pathway (AID 444; active means well fitted curve in either direction with a large enough effect, not every such curve was filed as active;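 further: carbachol stimulus at about its EC50 of 1 µM final; on the % scale 0 is the no-effect control and ±100 the full control effect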). The conditions noted are these: Jurkat NFAT-bla M1, carbachol, beta-lactamase ratio, 5 h; at 17.2 µM (top of the series) unless noted. The method, boiled down:
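Jurkat cells carrying an NFAT-driven β-lactamase reporter and co-transfected muscarinic M1 receptor were treated with compound plus carbachol (1 uM final, an EC50 level) for 5 h at 37 °C. CCF4 loading followed for 1 h at RT; 460/530 nm ratio gave %activity.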

A short description of experiment [3]: Stat Signaling Pathway (AID 446; active means well fitted curve in either direction with a large enough effect, not every such curve was filed as active;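 further: ME-180 cervical cancer cells given 40 pM IL-6 alongside compound; SIE-controlled beta-lactamase reporter measured as 460/530 nm FRET emission ratio; on the % scale 0 is the no-effect control and ±100 the full control effect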). The procedure, abridged:
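Screening format detects activators and inhibitors alike: ME-180 SIE-bla cells stimulated at 40 pM IL-6 for 5 hrs with compound, then dual-emission beta-lactamase read at 405 nm excitation.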

The target in experiment [4] is Glucocorticoid receptor (Homo sapiens) (UniProt P04150). Kind of experiment: GR-GFP Redistribution (AID 450;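 active means compounds whose dose series gives a full or clear partial fitted curve of increased nuclear translocation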; further: potency means the concentration at half of the fitted maximal effect). The conditions noted are these: U2OS GR-GFP nuclear translocation, laser cytometry, 2 h.
Sequence of Glucocorticoid receptor (Homo sapiens) (P04150 whole entry, looked up): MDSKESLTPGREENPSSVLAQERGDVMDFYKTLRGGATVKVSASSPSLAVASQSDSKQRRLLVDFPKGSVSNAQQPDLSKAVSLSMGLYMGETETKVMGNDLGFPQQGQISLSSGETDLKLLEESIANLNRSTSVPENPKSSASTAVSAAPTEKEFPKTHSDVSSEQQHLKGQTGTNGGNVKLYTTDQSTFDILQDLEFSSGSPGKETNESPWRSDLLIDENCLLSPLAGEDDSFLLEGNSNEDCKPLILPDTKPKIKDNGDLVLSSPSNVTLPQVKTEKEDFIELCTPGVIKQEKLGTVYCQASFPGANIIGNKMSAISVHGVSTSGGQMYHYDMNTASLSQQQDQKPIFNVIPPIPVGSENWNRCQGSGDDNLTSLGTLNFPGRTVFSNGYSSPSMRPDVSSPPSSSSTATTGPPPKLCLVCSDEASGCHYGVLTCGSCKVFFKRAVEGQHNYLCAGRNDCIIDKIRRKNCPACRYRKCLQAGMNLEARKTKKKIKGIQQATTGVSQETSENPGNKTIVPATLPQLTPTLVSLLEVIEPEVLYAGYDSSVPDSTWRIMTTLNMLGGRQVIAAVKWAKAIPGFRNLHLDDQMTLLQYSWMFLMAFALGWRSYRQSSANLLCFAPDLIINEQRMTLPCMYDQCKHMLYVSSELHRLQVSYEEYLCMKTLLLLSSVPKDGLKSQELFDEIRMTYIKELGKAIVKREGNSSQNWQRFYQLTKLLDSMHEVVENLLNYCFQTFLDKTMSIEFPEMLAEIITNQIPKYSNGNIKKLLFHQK
Experiment [5] shares this target. Put plainly: GR-EFC Redistribution (AID 451; calls by dose curve; further: potency means the concentration at half of the fitted maximal effect). The conditions noted are these: CHO-K1 GR-EFC translocation, beta-gal luminescence, 2 h. The method, boiled down:
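CHO-K1 cells stably expressing nuclear-localized β-gal enzyme acceptor and GR fused C-terminally to the enzyme donor fragment; ligand-driven nuclear translocation restores β-gal by complementation. Compounds titrated up to 46 uM final, 2 h at 37 °C; luminescence read.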

Experiment [6] concerns the target Mitogen-activated protein kinase 10 (Mus musculus) (UniProt Q61831). Kind of experiment: JNK3 AlphaScreen Assay (AID 530; active means well fitted curve in either direction with a large enough effect, not every such curve was filed as active;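 further: kinase came from lysate of stimulated human HepG2 cells; signal reports phosphorylation of biotinylated GST-cJun 1-79 at Ser73 with 10 µM ATP; on the % scale 0 is the no-effect control and ±100 the full control effect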). The procedure, abridged:
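JNK3 came from HepG2 lysates pre-activated with IL-1beta and TNF-alpha and phosphorylated biotinylated GST-cJun (1-79) at 10 uM ATP, pH 7.6, room temperature. Compounds were titrated. AlphaScreen signal used anti-phospho-cJun (Ser73) antibody.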
On the technique in general: In Alpha technology, singlet oxygen from a donor bead excites a nearby acceptor bead.

The target of experiment [7] is 3',5'-cyclic-AMP phosphodiesterase 4B (Homo sapiens) (UniProt Q07343). Kind of experiment: qHTS Assay for Inhibitors of PDE-IV (AID 607; active means well fitted activation curve with a large enough effect in the main read-out, with a control signal flat, not every such curve was filed as active; further: % of control where 0% means no effect). The procedure, abridged:
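The readout is membrane depolarisation from a cAMP-sensing CNG channel, detected with a potential dye at ex 535/em 590. Cells were HEK293-derived (endogenous PDE-IV) at 1000 cells/well, titrated up to 22.9 uM final.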

Experiment [8] in a line: qHTS Assay for Lipid Storage Modulators (AID 1519; calls by dose curve). The conditions noted are these: Drosophila S3 cells, BODIPY lipid droplet/cell ratio, laser cytometry, cells loaded with oleic acid; for activity change, negative = inhibition: at 25.7 µM (top of the series). The procedure, abridged: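 Cells seeded at 5,000 per well were treated with compounds over a concentration series and loaded with oleic acid (400 uM, as added). Lipid droplet fluorescence (488 nm excitation, 500-530 nm channel) was read by laser-scanning cytometry and normalized to 20 uM Triacsin C.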

In experiment [9] the target is Ubiquitin carboxyl-terminal hydrolase 1 (Homo sapiens) (UniProt O94782). Kind of experiment: Inhibitors of USP1/UAF1: Pilot qHTS (AID 504865).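 Further: rhodamine fluorescence freed from ubiquitin-rhodamine substrate followed over time; top concentration of the series differs between compounds; on the % scale 0 is the no-effect control and ±100 the full control effect; nearly all actives have a fitted effect of over 35% in size.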 The procedure, abridged:
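In 50mM HEPES pH 7.8 containing 0.5mM EDTA, 1mM TCEP, 0.1 mg/ml BSA and 0.01% Tween-20, 1nM USP1/UAF1 is exposed to compound for 15 min, then Ub-Rho (150nM final) is added and fluorescence is read over time.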
On the technique in general: Quantitative high-throughput screening tests each substance at several concentrations.

A short description of experiment [10]: qHTS profiling for inhibitors of Plasmodium falciparum proliferation (AID 504749).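 Further: 0% = DMSO vehicle and full inhibition = artemisinin control; nearly all actives have a fitted effect of over 60% in size.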 The conditions noted are these: P. falciparum in erythrocytes, SYBR Green DNA, 72 h, at 12.8 µM (top of the series). The procedure, abridged: (§1)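 P. falciparum-infected erythrocytes (0.3% parasitemia, 2.5% hematocrit final) were exposed to compounds for 72 h at 37 C in 5% CO2, then lysed with SYBR Green buffer overnight at room temperature; parasite DNA fluorescence was normalized to artemisinin and DMSO controls.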

Experiment [11] has as its system C2A. Described as above. The conditions noted are these: P. falciparum in erythrocytes, SYBR Green DNA, 72 h; series mostly up to 12.8 µM. The method, boiled down:
as §1

In experiment [12] the test system is CP191. The description is as above. The conditions noted are these: P. falciparum in erythrocytes, SYBR Green DNA, 72 h; series mostly up to 12.8 µM. The procedure, abridged: as §1
The subject of experiment [13] is CP217. The experiment is described as above. The conditions noted are these: P. falciparum in erythrocytes, SYBR Green DNA, 72 h; series mostly up to 12.8 µM. The method, boiled down:
as §1

Experiment [14] relates to CP238. The description is as above. The conditions noted are these: P. falciparum in erythrocytes, SYBR Green DNA, 72 h; series mostly up to 12.8 µM. The procedure, abridged:
as §1

The subject of experiment [15] is CP250. The description is as above. The conditions noted are these: P. falciparum in erythrocytes, SYBR Green DNA, 72 h; series mostly up to 12.8 µM. The procedure, abridged: as §1
Experiment [16] has as its system CP256. The description is as above. The conditions noted are these: P. falciparum in erythrocytes, SYBR Green DNA, 72 h; series mostly up to 12.8 µM. The procedure, abridged:
as §1

Experiment [17] has as its system FAB9. The experiment is described as above. The conditions noted are these: P. falciparum in erythrocytes, SYBR Green DNA, 72 h; series mostly up to 12.8 µM. The procedure, abridged:
as §1

In experiment [18] the test system is JCK. The description is as above. The conditions noted are these: P. falciparum in erythrocytes, SYBR Green DNA, 72 h; series mostly up to 12.8 µM. The procedure, abridged: as §1
For experiment [19], the system named is PC49. Described as above. The conditions noted are these: P. falciparum in erythrocytes, SYBR Green DNA, 72 h; series mostly up to 12.8 µM. The procedure, abridged:
as §1

In experiment [20] the test system is SC27B. Described as above. The conditions noted are these: P. falciparum in erythrocytes, SYBR Green DNA, 72 h; series mostly up to 12.8 µM. The procedure, abridged:
as §1

The mark [21] stands for this setting: measured here: cell count channel max response.
Where [22] appears, read: measured here: lipid channel max response.

The structures appear in SMILES notation. Results filed as inconclusive are left out. Activity calls are given as the source filed them. Unless noted, the call rests on the fitted dose curve; in most records, active means well fitted inhibition curve with a large enough effect; inconclusive means small, poorly fitted or top-dose-only effect; inactive means flat fitted curve, though single readings scatter. A value given as a limit tells only on which side of the number the result lay.

Sequence of Ubiquitin carboxyl-terminal hydrolase 1 (Homo sapiens) (O94782 whole entry, looked up): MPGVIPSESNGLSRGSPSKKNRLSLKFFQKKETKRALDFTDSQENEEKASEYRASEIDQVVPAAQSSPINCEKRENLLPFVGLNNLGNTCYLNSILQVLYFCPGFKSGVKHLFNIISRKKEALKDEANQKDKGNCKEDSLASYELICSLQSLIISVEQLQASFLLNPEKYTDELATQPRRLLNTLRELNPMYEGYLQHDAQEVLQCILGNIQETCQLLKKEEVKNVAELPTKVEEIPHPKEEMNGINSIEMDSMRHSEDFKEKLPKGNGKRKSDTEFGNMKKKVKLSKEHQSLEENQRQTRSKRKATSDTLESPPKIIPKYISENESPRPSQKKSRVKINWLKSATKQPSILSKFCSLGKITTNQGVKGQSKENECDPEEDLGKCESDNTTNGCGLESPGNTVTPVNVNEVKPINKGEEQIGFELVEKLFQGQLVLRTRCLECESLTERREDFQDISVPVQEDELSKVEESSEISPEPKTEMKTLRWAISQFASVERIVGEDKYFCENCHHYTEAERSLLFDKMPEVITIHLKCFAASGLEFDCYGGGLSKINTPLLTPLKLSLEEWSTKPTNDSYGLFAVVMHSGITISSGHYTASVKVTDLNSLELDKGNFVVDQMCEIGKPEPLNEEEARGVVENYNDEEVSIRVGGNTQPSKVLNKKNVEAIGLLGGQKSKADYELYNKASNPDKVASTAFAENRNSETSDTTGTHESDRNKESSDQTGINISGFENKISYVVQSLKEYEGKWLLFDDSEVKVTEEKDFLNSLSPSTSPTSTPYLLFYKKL
Sequence of 3',5'-cyclic-AMP phosphodiesterase 4B (Homo sapiens) (Q07343 whole entry, looked up): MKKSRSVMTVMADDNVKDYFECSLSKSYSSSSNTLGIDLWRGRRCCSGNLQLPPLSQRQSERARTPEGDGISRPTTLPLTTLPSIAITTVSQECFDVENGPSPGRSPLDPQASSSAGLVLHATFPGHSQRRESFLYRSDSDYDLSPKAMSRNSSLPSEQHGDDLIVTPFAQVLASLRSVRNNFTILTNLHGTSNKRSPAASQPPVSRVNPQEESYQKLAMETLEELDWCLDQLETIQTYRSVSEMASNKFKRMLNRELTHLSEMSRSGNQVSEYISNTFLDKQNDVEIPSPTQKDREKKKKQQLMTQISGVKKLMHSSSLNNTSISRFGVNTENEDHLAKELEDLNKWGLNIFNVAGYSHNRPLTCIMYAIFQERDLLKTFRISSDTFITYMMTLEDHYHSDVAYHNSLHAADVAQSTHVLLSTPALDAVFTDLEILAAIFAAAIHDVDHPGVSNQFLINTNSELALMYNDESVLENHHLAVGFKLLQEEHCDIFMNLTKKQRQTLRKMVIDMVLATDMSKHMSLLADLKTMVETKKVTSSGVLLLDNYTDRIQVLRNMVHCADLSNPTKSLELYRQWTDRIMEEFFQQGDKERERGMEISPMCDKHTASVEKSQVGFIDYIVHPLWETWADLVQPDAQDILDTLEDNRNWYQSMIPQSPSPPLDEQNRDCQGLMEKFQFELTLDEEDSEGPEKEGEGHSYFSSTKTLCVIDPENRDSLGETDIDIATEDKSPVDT

For the molecule `CC(=O)OCC(=O)[C@@]12OC(C)(C)O[C@@H]1C[C@H]1[C@H]3C[C@H](F)C4=CC(=O)C=C[C@@]4(C)[C@]3(F)[C@H](O)C[C@@]12C`, the molecule was called inactive in experiment [1], in [3] and in [7]. Also, the values for the activity change, negative = inhibition in [2] and in experiment [8] were -1.01% (inactive) and -1.78% (inactive), respectively. The Potency in [4] is 0.00175 µM (active); in [5] it was 0.0128 µM (active). The Potency result in [6], in experiment [9], in [11], in experiment [12], in [13] and in [14] was “inactive” each time. Besides, the Potency result in [15], in experiment [16], in experiment [17], in [18], in experiment [19] and in experiment [20] was “inactive” throughout. Moreover, the max response in experiment [8] (setting [21]) is -13.1%; in experiment [8] (setting [22]), -17.4%. In addition, the activity, negative = inhibition in experiment [10] (parasite line A) is -6.81% (inactive); in experiment [10] (parasite line B) it was -12% (inactive).

With `C[C@@H]1C[C@H](OC(=O)c2ccccc2O)CC(C)(C)C1`, the molecule was classed as inactive in [1], in experiment [3] and in experiment [7]. In addition, the Potency in experiment [4] and in experiment [5] was > 20.6 µM (inactive) each time. The Potency result in experiment [6] and in experiment [9] was “inactive” throughout. In addition, the activity change, negative = inhibition in experiment [8] is -2.75% (inactive). For the same molecule, the values for the max response in experiment [8] (setting [21]) and in [8] (setting [22]) were -8.27% and -10.7%, respectively.

Take `CC1(C)O[C@@H]2C[C@H]3[C@H]4C[C@H](F)C5=CC(=O)CC[C@]5(C)[C@@H]4[C@H](O)C[C@]3(C)[C@]2(C(=O)CO)O1`: the molecule was called inactive in experiment [1], in experiment [3] and in experiment [7]. For the same molecule, the activity change, negative = inhibition in experiment [2] is -4.77% (inactive); in experiment [8], -1.62% (inactive). For the same molecule, the Potency is 0.00126 µM (active) in experiment [4] and 0.0188 µM (active) in experiment [5]. Besides, the Potency result in experiment [6], in experiment [9], in experiment [11], in experiment [12], in experiment [13] and in experiment [14] was “inactive” throughout. For the same molecule, the Potency result in [15], in experiment [16], in experiment [17], in [18], in experiment [19] and in [20] was “inactive” each time. The figures for the max response in [8] (setting [21]) and in experiment [8] (setting [22]) were -9.46% and -9.41%, respectively. The activity, negative = inhibition in experiment [10] (parasite line A) is -10.9% (inactive); in experiment [10] (parasite line B), -1.91% (inactive).

`Cc1onc(-c2ccccc2Cl)c1C(=O)N[C@H]1C(=O)N2[C@H]1SC(C)(C)[C@H]2C(=O)O`: the result in [1], in [3] and in experiment [7] was inactive. Further, the activity change, negative = inhibition was -2.89% (inactive) in experiment [2] and -0.309% (inactive) in experiment [8]. Also, the Potency in experiment [4] and in experiment [5] was > 20.6 µM (inactive) each time. The Potency result in [6], in [9], in experiment [11], in [12], in experiment [13] and in [14] was “inactive” in each case. In addition, the Potency entry in experiment [15], in [16], in [17], in experiment [18], in [19] and in experiment [20] was “inactive” throughout. The results for the max response in experiment [8] (setting [21]) and in experiment [8] (setting [22]) were 6.25% and 7.41%, respectively. The results for the activity, negative = inhibition in experiment [10] (parasite line A) and in experiment [10] (parasite line B) were 10.5% (inactive) and 7.79% (inactive), respectively.

For `CN[C@H]1[C@@H](O)[C@@H](NC)[C@@H]2O[C@@]3(O)C(=O)C[C@@H](C)O[C@H]3O[C@H]2[C@H]1O`, the result in experiment [1], in experiment [3] and in experiment [7] was inactive. The figures for the activity change, negative = inhibition in experiment [2] and in experiment [8] were -11.9% (inactive) and 0.684% (inactive), respectively. Besides, the Potency in experiment [4] and in [5] was > 20.6 µM (inactive) in each case. Further, the Potency entry in [6], in [9], in experiment [11], in experiment [12], in [13] and in [14] was “inactive” in each case. Besides, the Potency result in experiment [15], in experiment [16], in [17], in [18], in experiment [19] and in experiment [20] was “inactive” in each case. Further, the max response came to 1.41% in experiment [8] (setting [21]) and 2.93% in [8] (setting [22]). Also, the activity, negative = inhibition is -10.3% (inactive) in [10] (parasite line A) and -0.369% (inactive) in experiment [10] (parasite line B).
